A short description of test [1]: ATG_E_Box_CIS: Attagene CIS-FACTORIAL HepG2 Assay for human Enhancer Box (E-box) (AID 2282936). To be noted: HepG2 E-box cis-reporter transcription, actives raise or lower the signal. In short, it runs like this:
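DMSO served as negative control and baseline for bidirectional fitting. Human hepatoma HepG2 cells, transiently transfected with cis-reporter constructs, were dosed 24 h; reporter mRNA read by RT-PCR and capillary electrophoresis.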

Test [2] in a line: ATG_M_61_CIS: Attagene CIS-FACTORIAL HepG2 Assay for M61 Transcription Factor (Internal Marker) (AID 2282937). The note with it: HepG2 Attagene CIS-FACTORIAL M61 internal marker reporter; actives raise or lower the signal. In outline: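 Background-control endpoint: HepG2 cells with cis-regulated reporter constructs, 24 h exposure, reporter mRNA detected via fluorescent primer extension and capillary electrophoresis; values from bidirectional fitting with DMSO baseline.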

A short description of test [3]: ATG_EGR_CIS: Attagene CIS-FACTORIAL HepG2 Assay for human Early Growth Response 1 (EGR1) (AID 2282938). The note with it: HepG2 Attagene CIS-FACTORIAL EGR reporter mRNA; actives raise or lower the signal. In short, it runs like this: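 Endpoint derived by bidirectional fitting versus DMSO vehicle. Method: cis-promoter reporter units transfected into HepG2, 24 h dosing, RNA isolation, RT-PCR with 6-FAM primer extension and HpaI digestion, then capillary electrophoresis fluorescence detection.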

Test [4] is described as follows: ATG_M_19_CIS: Attagene CIS-FACTORIAL HepG2 Assay for M19 Transcription Factor (Internal Marker) (AID 2282939). To be noted: HepG2 Attagene CIS-FACTORIAL M19 internal marker reporter; actives raise or lower the signal. In short, it runs like this:
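HepG2 cells transiently transfected with cis-regulated multiplexed reporter units, dosed 24 h. Reporter mRNA quantified by RT-PCR and capillary electrophoresis; internal background marker fitted bidirectionally versus DMSO.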

Test [5] in a line: ATG_ERE_CIS: Attagene CIS-FACTORIAL HepG2 Assay for Estrogen Response Element (ERE) (AID 2282940). The note with it: HepG2 ERE cis-reporter, Attagene RNA transcript; actives raise or lower the signal. In short, it runs like this:
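HepG2 cells transiently transfected with multiplexed cis-element reporter units, measuring endogenous transcription factor activity; ERE reporter mRNA quantified after 24 h exposure by RT-PCR, fluorescent labelling, HpaI digestion and capillary electrophoresis. Bidirectional change versus DMSO.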

Test [6] can be described thus: ATG_Ets_CIS: Attagene CIS-FACTORIAL HepG2 Assay for human Erythroblast Transformation Specific (ETS) (AID 2282941). To be noted: HepG2 ETS cis-reporter transcription, actives raise or lower the signal. In short, it runs like this: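 After transient cis-reporter transfection, HepG2 cells receive test chemical for 24 h. Reporter mRNA levels, measured by RT-PCR and capillary electrophoresis fluorescence, are analysed bidirectionally relative to the DMSO baseline.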

Test [7] concerns the target Hepatocyte nuclear factor 3-beta (Homo sapiens) (UniProt Q9Y261). As to the kind of experiment: ATG_FoxA2_CIS: Attagene CIS-FACTORIAL HepG2 Assay for human Forkhead box A2 (FOXA2) (AID 2282942). The note with it: HepG2 cis-reporter transcription factor activity, 24 h; actives raise or lower the signal. In short, it runs like this: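 Measured: reporter mRNA induction or loss in HepG2 transiently carrying multiple cis-regulated reporter units, 24 h after dosing. Quantified by RT-PCR plus capillary electrophoresis, normalised to DMSO.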

A short description of test [8]: ATG_FoxO_CIS: Attagene CIS-FACTORIAL HepG2 Assay for human Forkhead box O (FoxO) (AID 2282943). The note with it: HepG2 Attagene cis-reporter, FoxO element, mRNA; actives raise or lower the signal. In outline:
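Endogenous transcription factor activity read from multiplexed cis-promoter reporter transcripts in transiently transfected HepG2, 24 h after dosing. Reporter RNA measured via RT-PCR plus capillary electrophoresis of FAM-labeled products; gain or loss relative to DMSO.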

A short description of test [9]: ATG_GATA_CIS: Attagene CIS-FACTORIAL HepG2 Assay for human GATA Binding Protein (AID 2282944). The note with it: HepG2 GATA cis-element reporter, Attagene multiplex mRNA; actives raise or lower the signal. In short, it runs like this:
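HepG2 cells transiently transfected with multiplexed cis-element reporter units measure endogenous GATA activity; after 24 h compound exposure, reporter mRNA quantified by RT-PCR and capillary electrophoresis. Changes fitted in both directions vs DMSO.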

Test [10] in a line: ATG_GLI_CIS: Attagene CIS-FACTORIAL HepG2 Assay for human Zinc Finger Protein GLI1 (AID 2282945). To be noted: HepG2, Attagene cis-factorial reporter mRNA, GLI element; actives raise or lower the signal. In outline:
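Bidirectional curve fits relative to DMSO, using reporter mRNA levels from RT-PCR plus capillary electrophoresis. Cells were HepG2 transiently carrying cis-regulated reporter constructs, harvested 24 h after dosing.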

Test [11] can be described thus: ATG_GRE_CIS: Attagene CIS-FACTORIAL HepG2 Assay for human Glucocorticoid Response Elements (GRE) (AID 2282947). The note with it: HepG2 GRE cis-reporter, Attagene multiplex mRNA; actives raise or lower the signal. In short, it runs like this: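 Assay uses human hepatoma HepG2 cells transfected with cis-promoter reporter units, exposed 24 h. mRNA from reporters detected by RT-PCR plus capillary electrophoresis; DMSO serves as negative control and baseline.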

Test [12] in a line: ATG_ISRE_CIS: Attagene CIS-FACTORIAL HepG2 Assay for human Interferon Regulatory Factor 1 (IRF1) binding to an Interferon-Stimulated Response Element (ISRE) (AID 2282948). The note with it: HepG2 ISRE cis-reporter (Attagene), mRNA transcription readout; actives raise or lower the signal. In outline:
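Quantitation relies on labelled RT-PCR fragments separated by capillary electrophoresis. Human HepG2 cells bearing cis-promoter reporter constructs were treated 24 h; DMSO served as baseline for bidirectional fitting.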

A short description of test [13]: ATG_M_32_CIS: Attagene CIS-FACTORIAL HepG2 Assay for M32 Transcription Factor (Internal Marker) (AID 2282949).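 Also: background control marker of the multiplexed CIS panel rather than a real target.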 To be noted: HepG2 Attagene cis-factorial M32 reporter, mRNA; actives raise or lower the signal. In short, it runs like this:
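Following 24 h chemical exposure of HepG2 cells transiently expressing cis-promoter reporter constructs, reporter transcript levels were determined by RT-PCR with fluorescent labelling and capillary electrophoresis, then fitted bidirectionally against DMSO.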

A short description of test [14]: ATG_M_06_CIS: Attagene CIS-FACTORIAL HepG2 Assay for M06 Transcription Factor (Internal Marker) (AID 2282950). The note with it: HepG2 Attagene CIS-FACTORIAL M06 internal marker reporter; actives raise or lower the signal. In outline:
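Internal background marker within multiplexed cis-reporter HepG2 system. Cells transiently transfected, dosed 24 h; reporter mRNA measured by RT-PCR, HpaI digestion and capillary electrophoresis. Bidirectional fit relative to DMSO.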

In test [15] the target is Hypoxia-inducible factor 1-alpha (Homo sapiens) (UniProt Q16665). As to the kind of experiment: ATG_HIF1a_CIS: Attagene CIS-FACTORIAL HepG2 Assay for human Hypoxia Inducible Factor 1 (HIF1A) (AID 2282951). To be noted: HepG2 Attagene cis-factorial HIF1a reporter transcription; actives raise or lower the signal. In outline:
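Dosed 24 h, transfected HepG2 cells yielded total RNA whose reporter transcripts were RT-PCR-amplified and sized by capillary electrophoresis using fluorescent labelling; DMSO defined baseline, with gain and loss of signal both fitted.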

Test [16] has as its target Hepatocyte nuclear factor 6 (Homo sapiens) (UniProt Q9UBC0). The experiment in a line: ATG_HNF6_CIS: Attagene CIS-FACTORIAL HepG2 Assay for human Hepatocyte Nuclear Factor 6 (HNF6) (AID 2282952). The note with it: HepG2 Attagene cis-factorial HNF6 reporter transcription; actives raise or lower the signal. In short, it runs like this:
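Transiently transfected HepG2 cells expressing cis-regulated reporter transcription units were exposed to chemical for 24 h in a 24-well format. Reporter transcript abundance was determined by fluorescence capillary electrophoresis.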

Test [17] deals with Heat shock factor protein 1 (Homo sapiens) (UniProt Q00613). As to the kind of experiment: ATG_HSE_CIS: Attagene CIS-FACTORIAL HepG2 Assay for human Heat Shock Transcription Factor 1 (HSE) (AID 2282953). To be noted: HepG2 HSE cis-reporter, Attagene RNA transcription; actives raise or lower the signal. In short, it runs like this: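 HepG2 cells transfected with cis-promoter reporter units sensing endogenous transcription factor activity; reporter mRNA quantified 24 h post-dose by RT-PCR and capillary electrophoresis of 6-FAM-labelled products. Bidirectional fitting against DMSO.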
Heat shock factor protein 1 (Homo sapiens), sequence (Q00613 whole entry, looked up): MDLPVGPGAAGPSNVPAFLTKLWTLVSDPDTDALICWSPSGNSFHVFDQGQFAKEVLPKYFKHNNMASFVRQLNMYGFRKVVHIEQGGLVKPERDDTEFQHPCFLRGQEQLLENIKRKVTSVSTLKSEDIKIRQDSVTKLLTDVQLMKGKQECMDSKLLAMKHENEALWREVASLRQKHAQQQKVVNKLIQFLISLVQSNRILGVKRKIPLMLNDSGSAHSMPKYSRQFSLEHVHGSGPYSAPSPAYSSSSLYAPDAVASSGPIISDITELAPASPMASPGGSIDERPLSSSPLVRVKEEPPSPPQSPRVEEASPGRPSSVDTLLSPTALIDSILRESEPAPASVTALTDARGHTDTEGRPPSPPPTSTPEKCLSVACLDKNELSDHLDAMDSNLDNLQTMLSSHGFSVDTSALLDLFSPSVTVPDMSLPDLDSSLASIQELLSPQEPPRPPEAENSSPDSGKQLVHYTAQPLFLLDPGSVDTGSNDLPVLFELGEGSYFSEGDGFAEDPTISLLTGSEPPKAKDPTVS

Test [18] is described as follows: ATG_MRE_CIS: Attagene CIS-FACTORIAL HepG2 Assay for human Metal Responsive Element (MRE) (AID 2282954). To be noted: HepG2 MRE cis-reporter transcription, Attagene multiplex; actives raise or lower the signal. In short, it runs like this: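 After a 24 h chemical exposure, transiently transfected HepG2 cells yield RNA whose reporter sequences are amplified, FAM-labelled and sized by capillary electrophoresis. Curves are fitted bidirectionally relative to DMSO.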

A short description of test [19]: ATG_PBREM_CIS: Attagene CIS-FACTORIAL HepG2 Assay for human Phenobarbital-responsive Enhancer Module (PBREM) (AID 2282955). The note with it: HepG2 PBREM cis-reporter, Attagene multiplexed transcription; actives raise or lower the signal. In short, it runs like this: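 Transfected liver-derived HepG2 cells exposed 24 h; PBREM reporter transcript quantified via RT-PCR and capillary electrophoresis, with activity in either direction referenced to DMSO.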

The results in this text go back to PubChem BioAssay (EPA / NIEHS).

Structures are written as SMILES. Activity calls are given as the source filed them. The calls were made as follows: active = hit-call score of the fitted dose curve at least 0.9, where 1 is the maximum; inactive = score below 0.9.

Hypoxia-inducible factor 1-alpha (Homo sapiens), sequence (Q16665 whole entry, looked up): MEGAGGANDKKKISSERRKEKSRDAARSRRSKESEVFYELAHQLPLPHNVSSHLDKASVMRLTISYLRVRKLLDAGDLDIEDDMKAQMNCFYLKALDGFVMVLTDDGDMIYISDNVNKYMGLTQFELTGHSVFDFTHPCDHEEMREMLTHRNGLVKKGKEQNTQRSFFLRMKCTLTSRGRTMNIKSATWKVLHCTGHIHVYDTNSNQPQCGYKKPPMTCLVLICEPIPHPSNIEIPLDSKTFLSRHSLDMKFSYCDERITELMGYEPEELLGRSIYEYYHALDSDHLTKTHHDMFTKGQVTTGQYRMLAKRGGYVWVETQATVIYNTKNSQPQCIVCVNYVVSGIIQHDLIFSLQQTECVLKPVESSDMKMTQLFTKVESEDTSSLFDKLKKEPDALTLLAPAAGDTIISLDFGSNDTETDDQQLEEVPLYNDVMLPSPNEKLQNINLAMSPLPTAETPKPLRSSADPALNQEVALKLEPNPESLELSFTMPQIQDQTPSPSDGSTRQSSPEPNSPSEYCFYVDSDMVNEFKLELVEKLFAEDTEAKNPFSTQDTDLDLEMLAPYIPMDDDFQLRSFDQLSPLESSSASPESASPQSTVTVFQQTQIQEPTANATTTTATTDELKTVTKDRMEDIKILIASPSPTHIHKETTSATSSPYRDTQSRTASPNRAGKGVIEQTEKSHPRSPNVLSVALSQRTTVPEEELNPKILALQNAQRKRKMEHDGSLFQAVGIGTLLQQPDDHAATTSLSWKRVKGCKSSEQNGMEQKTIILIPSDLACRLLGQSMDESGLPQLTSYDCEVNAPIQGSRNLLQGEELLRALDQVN
Hepatocyte nuclear factor 3-beta (Homo sapiens), sequence (Q9Y261 whole entry, looked up): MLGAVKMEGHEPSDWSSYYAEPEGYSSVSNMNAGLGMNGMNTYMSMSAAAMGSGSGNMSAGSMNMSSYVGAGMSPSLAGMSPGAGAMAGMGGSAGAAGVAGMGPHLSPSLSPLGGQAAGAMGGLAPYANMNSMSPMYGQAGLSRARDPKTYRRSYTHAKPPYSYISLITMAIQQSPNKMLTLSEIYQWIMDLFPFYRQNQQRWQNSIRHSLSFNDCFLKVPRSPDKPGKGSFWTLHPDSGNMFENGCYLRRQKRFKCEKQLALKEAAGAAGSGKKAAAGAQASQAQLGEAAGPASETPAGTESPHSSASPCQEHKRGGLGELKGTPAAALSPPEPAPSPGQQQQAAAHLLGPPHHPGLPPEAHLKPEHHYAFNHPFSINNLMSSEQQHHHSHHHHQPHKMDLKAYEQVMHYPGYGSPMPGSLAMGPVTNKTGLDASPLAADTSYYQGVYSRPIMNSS
Hepatocyte nuclear factor 6 (Homo sapiens), sequence (Q9UBC0 whole entry, looked up): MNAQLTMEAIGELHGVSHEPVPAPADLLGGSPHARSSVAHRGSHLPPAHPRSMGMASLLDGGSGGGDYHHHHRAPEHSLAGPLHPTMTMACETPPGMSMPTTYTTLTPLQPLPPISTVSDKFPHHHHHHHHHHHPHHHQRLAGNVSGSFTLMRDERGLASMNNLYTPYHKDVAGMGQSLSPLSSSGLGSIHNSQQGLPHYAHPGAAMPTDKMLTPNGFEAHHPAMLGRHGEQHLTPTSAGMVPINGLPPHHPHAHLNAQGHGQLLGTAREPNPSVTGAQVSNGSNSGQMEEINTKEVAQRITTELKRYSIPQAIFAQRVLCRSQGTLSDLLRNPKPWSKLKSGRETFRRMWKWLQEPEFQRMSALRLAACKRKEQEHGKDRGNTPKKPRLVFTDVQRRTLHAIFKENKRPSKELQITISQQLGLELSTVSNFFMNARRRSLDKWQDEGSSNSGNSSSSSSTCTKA

As for `CCCCCCCCCCCSCC(=O)O`, the AC50 (usually the concentration at which the activity in the assay is half-maximal) in test [1] is 100 µM (active); in [3], 82.6 µM (active); in [12] it was 74.1 µM (active); in test [15], 124 µM (active); in [16], 100 µM (active); in [17], 159 µM (active). In addition, the AC50 in test [18] was 106 µM (active). For the same compound, the compound was classed as inactive in test [2], in test [4], in [5], in test [6], in test [7] and in test [8]. In addition, the result in [9], in [10], in [11], in [13], in test [14] and in test [19] was inactive.
Take `CC(=O)c1ccc2c(c1)CCCC2`: the outcome in test [1], in [2], in test [3], in test [4], in test [5] and in test [6] was inactive. Moreover, the result in test [7], in test [8], in test [9], in test [10], in test [11] and in [12] was inactive. For the same compound, the compound was classed as inactive in [13], in [14], in test [15], in test [16], in test [17] and in [18]. For the same compound, in [19], the result was inactive.
On to `c1cc(C(c2ccc(OCC3CO3)cc2)C(c2ccc(OCC3CO3)cc2)c2ccc(OCC3CO3)cc2)ccc1OCC1CO1` (stereo not given), for which the result in test [1], in test [2], in [4], in [5], in test [6] and in test [7] was inactive. Besides, the compound was called inactive in test [8], in test [9], in test [10], in test [11], in [13] and in [14]. The result in [15], in [16] and in [19] was inactive. For the same compound, the AC50 in [3] is 39.5 µM (active); in test [12], 63.3 µM (active); in [17] it was 56.5 µM (active); in [18], 50.2 µM (active).
With `O=c1[nH]c(=O)c2[nH]c(=O)[nH]c2[nH]1`, the result in test [1], in test [2], in test [3], in [4], in [5] and in test [6] was inactive. Also, the call in test [7], in test [8], in test [9], in test [10], in test [11] and in test [12] was inactive. Besides, the result in [13], in [14], in [15], in test [16], in [17] and in [18] was inactive.
Regarding `CO[Si](OC)(OC)c1ccccc1`, the result in [1], in test [2], in test [3], in test [4], in [5] and in test [6] was inactive. For the same compound, the call in test [7], in test [8], in test [9], in test [10], in test [11] and in [12] was inactive. The call in [13], in [14], in [15], in [16], in [17] and in [18] was inactive. In test [19], the outcome was inactive.
`[Cl][Nd]([Cl])[Cl]`: the result in test [1], in [2], in test [3], in test [4], in test [5] and in test [6] was inactive. The outcome in test [7], in test [8], in [9], in test [10], in [11] and in [12] was inactive. Also, the compound was called inactive in [13], in test [14], in test [15], in test [16], in test [17] and in test [18]. Further, the result in test [19] was inactive.
In the case of `N=c1ccn2c(n1)O[C@H]1[C@H](O)[C@@H](CO)O[C@H]12`, the result in test [1], in test [2], in [3], in test [4], in test [5] and in [6] was inactive. Moreover, the compound was classed as inactive in test [7], in [8], in test [9], in test [10], in [11] and in [12]. Moreover, the result in [13], in test [14], in [15], in [16], in test [17] and in [18] was inactive.
`CCCC(C)CCC(C)=O` (stereo not given): the outcome in test [1], in test [2], in test [3], in [4], in test [5] and in [6] was inactive. In addition, the compound was called inactive in test [7], in test [8], in test [9], in test [10], in test [11] and in test [12]. Besides, the call in test [13], in test [14], in [15], in test [16], in [17] and in test [18] was inactive. For the same compound, the result in test [19] was inactive.
